We go through 13 molecules from PubChem BioAssay (NCATS).

Several values for one entry are separate records, joined by “and”; a condition that tells them apart may be missing. Equal entries are not always repeated. Results filed as inconclusive are left out. Some compounds were tested as several samples or in several runs, with calls that do not always agree. Activity calls are given as the source filed them. Calls follow the shape of the full dose curve.
Potency is read from the fitted curve at half-maximal effect.

This assay in a line: Primary qHTS to identify inhibitors of SARS-CoV-2 cell entry (AID 1645846). Also: nearly all actives have a fitted effect of over 45% in size. The following applies: SARS-CoV-2 pseudovirus cell entry assay, luminescence; activity change, negative = inhibition: at 57.1 µM (top of the series) unless noted; series mostly up to 57.1 µM. A digest of the protocol: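 Data are normalized to wells receiving SARS-CoV-2-S pseudoparticles and those given bald particles. Entry signal was luciferase luminescence in stable hACE2 Expi293F cells, 48 hr post-infection, after 1 hr compound pretreatment.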
In general terms: Quantitative high-throughput screening tests each substance at several concentrations.
With `S=C(NCc1ccc2c(c1)OCO2)N1CCN(c2ncnc3c2oc2ccccc23)CC1`, the Potency was 6.31 µM (active). `CS(=O)(=O)Oc1ccc2c(NC(N)=O)c(C(=O)c3ccc(Cl)cc3Cl)oc2c1`: the molecule was called inactive. Still for that read-out and setting: then `CCN(CC)c1ccc(C(=C2C=CC(=[N+](CC)CC)C=C2)c2cc(S(=O)(=O)O)ccc2S(=O)(=O)[O-])cc1`, with “inactive”.

Turning to `CCC(=O)N1CCN(c2ccc(-n3c(=O)ccc4cnc5ccc(-c6cnc7ccccc7c6)cc5c43)cc2C(F)(F)F)CC1`, the activity change, negative = inhibition was -91.2% [at 27.1 µM].

As to `C[C@@]12O[C@@H](C[C@]1(O)CO)n1c3ccccc3c3c4c(c5c6ccccc6n2c5c31)CNC4=O`, the Potency was 1.41 µM (active). As for `CCN(CC)CCn1c(=O)c(Cc2ccc(OC)cc2)nc2ccccc21`, the activity change, negative = inhibition was -28.6%.

With `CC(C)[C@H](C(=O)Nc1ccc(C(=O)NO)cc1)c1ccccc1`, the activity change, negative = inhibition was -95.5%.

With `Cc1c(C(=O)Nc2ccc(N3C[C@@H](C)O[C@@H](C)C3)nc2)cccc1-c1ccc(OC(F)(F)F)cc1`, the Potency result is “inactive and 12.6 µM (active)”. Take `CC[C@@H]1C(=O)N(C)c2cnc(Nc3ccc(C(=O)NC4CCN(C)CC4)cc3OC)nc2N1C1CCCC1`: the activity change, negative = inhibition is -96.8%. As to `Cc1cc(SCc2sc(-c3ccc(C(F)(F)F)cc3)nc2C)ccc1OCC(=O)O`, the molecule was classed as inactive.

Take `COc1ccc2c(c[n+](C)c3c4cc5c(cc4ccc23)OCO5)c1OC`: the activity change, negative = inhibition is -96.4%. As to `Cn1cc(-c2[nH]c3cc(NC(=O)[C@H](N)C4CCCCC4)cc4c3c2C=NNC4=O)cn1`, the Potency is 8.91 µM (active). Same read-out and setting: then `COc1cc(C)c(Sc2cnc(NC(=O)c3ccc(CNC(C)C(C)(C)C)cc3)s2)cc1C(=O)N1CCN(C(C)=O)CC1` (stereo not drawn), with 12.6 µM (active).
